# Source: the supplement of paper PMC10646978
# ± gives the standard deviation.
# Test system: RAW-Dual (murine macrophage reporter line)
# Assay: NF-kB reporter (SEAP) activity fold change vs agonist alone; higher = enhanced NF-kB activity
# Details: modulator concentration 10 µM; agonist: CpG ODN 1826 0.5 ug/mL
# Outline: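 In 384-well plates holding 50 000 RAW-Dual murine macrophage reporter cells per well, compound at 10 μM final was pre-incubated for 1 hour at 37 °C, after which a PRR agonist was added overnight. Supernatant SEAP read with QUANTI-Blue at 620 nm absorbance reported NF-κB, and Lucia luciferase read with QUANTI-Luc luminescence reported IRF. Fold change values come from dividing each reporter signal by the mean of agonist-only control wells on the same plate, averaged over replicate plates with propagated errors.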
row,SMILES,NF-kB reporter
1,Cc1ccc(S(=O)(=O)N2CCN(C(C)C)CC2)cc1,1.13 ± 0.11
2,CCN1C(=O)C(=Cc2nc3ccccc3c(=O)n2-c2ccc(C)cc2)c2ccccc21,1.06 ± 0.085
3,O=S(=O)(Nc1nc2ccccc2nc1Nc1ccc2c(c1)OCCO2)c1cccs1,0.985 ± 0.078
4,O=C1CC(c2ccc(O)cc2)Oc2cc(O)cc(O)c21 (stereo not given),1.31 ± 0.34
5,C=CCc1ccc(OCCCOc2ccccc2C(C)=O)c(OC)c1,1.02 ± 0.072
6,CCNc1nc(S)nc(NC(C)C)n1,1.13 ± 0.085
7,Cl.O[C@@H](CNC[C@H](O)[C@H]1CCc2cc(F)ccc2O1)[C@@H]1CCc2cc(F)ccc2O1,0.947 ± 0.09
8,CNc1nc(Nc2ccc(C)c(C)c2)c2nccnc2n1,0.992 ± 0.063
9,O=C(NCCOc1cccc2cccnc12)c1c(F)cccc1F,0.911 ± 0.088
10,CCNC(=O)c1ccc(CN2CCc3ccccc3C2)cc1,1.12 ± 0.09
11,Cc1ccc(N2CC(C(=O)NCC3CCCO3)CC2=O)cc1 (stereo not given),1.02 ± 0.082
12,Cc1cc(Cl)ccc1OCCCC(=O)NO,0.745 ± 0.091
13,Cc1ccc(/C(=C\CN2CCCC2)c2ccccn2)cc1.Cl.O,0.96 ± 0.26
14,Cc1cc(C)c(NC(=O)c2ccc(Oc3nccs3)cc2)c(C)c1,0.893 ± 0.039
15,O=C1OC(CNS(=O)(=O)c2ccccc2Cl)CN1c1ccc(Cl)c(Cl)c1 (stereo not given),1.08 ± 0.078
16,Cc1nc2ccc(CN(C)c3ccc(C(=O)N[C@@H](CCC(=O)O)C(=O)O)s3)cc2c(=O)[nH]1,1.28 ± 0.1
17,CN(C)CCCN1c2ccccc2Sc2ccc(Cl)cc21 [Prestw-64],0.227 ± 0.066
18,CS(=O)(=O)N(CC(=O)Nc1ccccc1Br)c1ccc(Cl)c(C(F)(F)F)c1,0.796 ± 0.13
19,O=C(OCCO)c1cc(Cl)c(C(=O)OCCO)cc1Cl,0.979 ± 0.062
20,O=C(c1cc(C(F)(F)F)cc(C(F)(F)F)c1)N1CCOCC1CO (stereo not given),0.94 ± 0.053

row,SMILES,NF-kB reporter
1,CC1CCN(c2nccnc2Oc2ccc(C(=O)N3CCN(c4ccc(F)cc4)CC3)cc2)CC1,0.803 ± 0.071
2,CC1=NN(c2ccc(Cl)cc2)C(=O)C1=Cc1c(C)nn(-c2ccc(C)cc2C)c1O,1.01 ± 0.13
3,Cc1cc(N2CCCCC2)nc2ccccc12,0.493 ± 0.041
4,COc1cccc2c1C(=O)c1c(O)c3c(c(O)c1C2=O)C[C@@](O)(C(=O)CO)C[C@@H]3O[C@H]1C[C@H](N)[C@@H](O)[C@H](C)O1.Cl,0.114 ± 0.0074
5,COc1cc(O)c2c(=O)cc(-c3ccc(O)cc3)oc2c1,1.15 ± 0.098
6,CCOc1nc2cccc(C(=O)O)c2n1Cc1ccc(-c2ccccc2-c2nnn[nH]2)cc1 [Prestw-1258],1.29 ± 0.26
7,O=C1C=C(c2c(O)ccc3ccccc23)c2ccccc2C1=O,1.19 ± 0.21
8,CCNC(=O)CCC/C=C\C[C@@H]1[C@@H](/C=C/C(O)CCc2ccccc2)[C@@H](O)C[C@@H]1O (stereo not given in full),0.953 ± 0.059
9,Br.O=S(=O)(c1ccc(-c2csc(Nc3ccc(F)cc3)n2)cc1)N1CCOCC1,0.769 ± 0.068
10,OC(c1cc(C(F)(F)F)nc2c(C(F)(F)F)cccc12)C1CCCCN1 (stereo not given) [Prestw-126],0.781 ± 0.051
11,O=S(=O)(c1cccc2ccccc12)n1nnc2ccccc21,1.01 ± 0.092
12,COc1cc(/C=C/C(=O)/C=C(O)/C=C/c2ccc(O)c(OC)c2)ccc1O,0.662 ± 0.16
13,Nc1ncn(C2OC(CO)C(O)C2O)c(=O)n1 (stereo not given),2.76 ± 0.66
14,O=C(NC1CC2CCC1C2)c1ccccc1Cl (stereo not given),0.725 ± 0.064
15,CC(C)Nc1cc(-c2c[nH]c(C(=O)N[C@H](CO)c3cccc(Cl)c3)c2)c(Cl)cn1,0.208 ± 0.012
16,O=C(NN=Cc1sc2ccccc2c1Cl)c1ccncc1,0.918 ± 0.08
17,O=C(NCCc1cn2ccccc2n1)c1ccccc1Br,0.964 ± 0.069
18,Cc1[nH]nc(-c2ccc(OCc3ccccc3)c(C)c2O)c1-c1cnn(-c2ccccc2)c1,0.892 ± 0.073
19,C#CCC(Cc1cnc2nc(N)nc(N)c2n1)c1ccc(C(=O)N[C@@H](CCC(=O)O)C(=O)O)cc1 (stereo not given in full),0.605 ± 0.045
20,O=C(C=Cc1ccccc1)NC(NC(=S)Nc1cccc2cccnc12)C(Cl)(Cl)Cl (stereo not given),0.507 ± 0.089

# Same assay, conditions: modulator concentration 10 µM; agonist: LPS 0.1 ug/mL
row,SMILES,NF-kB reporter
1,Cc1ccc(S(=O)(=O)N2CCN(C(C)C)CC2)cc1,0.94 ± 0.14
2,CCN1C(=O)C(=Cc2nc3ccccc3c(=O)n2-c2ccc(C)cc2)c2ccccc21,1.08 ± 0.071
3,O=S(=O)(Nc1nc2ccccc2nc1Nc1ccc2c(c1)OCCO2)c1cccs1,1.02 ± 0.065
4,O=C1CC(c2ccc(O)cc2)Oc2cc(O)cc(O)c21 (stereo not given),1.27 ± 0.17
5,C=CCc1ccc(OCCCOc2ccccc2C(C)=O)c(OC)c1,1.08 ± 0.082
6,CCNc1nc(S)nc(NC(C)C)n1,1.03 ± 0.051
7,Cl.O[C@@H](CNC[C@H](O)[C@H]1CCc2cc(F)ccc2O1)[C@@H]1CCc2cc(F)ccc2O1,0.759 ± 0.049
8,CNc1nc(Nc2ccc(C)c(C)c2)c2nccnc2n1,1.03 ± 0.092
9,O=C(NCCOc1cccc2cccnc12)c1c(F)cccc1F,1.01 ± 0.13
10,CCNC(=O)c1ccc(CN2CCc3ccccc3C2)cc1,1.13 ± 0.074
11,Cc1ccc(N2CC(C(=O)NCC3CCCO3)CC2=O)cc1 (stereo not given),0.97 ± 0.099
12,Cc1cc(Cl)ccc1OCCCC(=O)NO,0.794 ± 0.039
13,Cc1ccc(/C(=C\CN2CCCC2)c2ccccn2)cc1.Cl.O,1.11 ± 0.056
14,Cc1cc(C)c(NC(=O)c2ccc(Oc3nccs3)cc2)c(C)c1,1.12 ± 0.098
15,O=C1OC(CNS(=O)(=O)c2ccccc2Cl)CN1c1ccc(Cl)c(Cl)c1 (stereo not given),1.22 ± 0.11
16,Cc1nc2ccc(CN(C)c3ccc(C(=O)N[C@@H](CCC(=O)O)C(=O)O)s3)cc2c(=O)[nH]1,1.03 ± 0.052
17,CN(C)CCCN1c2ccccc2Sc2ccc(Cl)cc21 [Prestw-64],1.1 ± 0.059
18,CS(=O)(=O)N(CC(=O)Nc1ccccc1Br)c1ccc(Cl)c(C(F)(F)F)c1,0.971 ± 0.076
19,O=C(OCCO)c1cc(Cl)c(C(=O)OCCO)cc1Cl,1 ± 0.065
20,O=C(c1cc(C(F)(F)F)cc(C(F)(F)F)c1)N1CCOCC1CO (stereo not given),1.03 ± 0.12

row,SMILES,NF-kB reporter
1,CC1CCN(c2nccnc2Oc2ccc(C(=O)N3CCN(c4ccc(F)cc4)CC3)cc2)CC1,1.1 ± 0.062
2,CC1=NN(c2ccc(Cl)cc2)C(=O)C1=Cc1c(C)nn(-c2ccc(C)cc2C)c1O,0.866 ± 0.097
3,Cc1cc(N2CCCCC2)nc2ccccc12,0.701 ± 0.056
4,COc1cccc2c1C(=O)c1c(O)c3c(c(O)c1C2=O)C[C@@](O)(C(=O)CO)C[C@@H]3O[C@H]1C[C@H](N)[C@@H](O)[C@H](C)O1.Cl,0.0523 ± 0.0041
5,COc1cc(O)c2c(=O)cc(-c3ccc(O)cc3)oc2c1,1.04 ± 0.076
6,CCOc1nc2cccc(C(=O)O)c2n1Cc1ccc(-c2ccccc2-c2nnn[nH]2)cc1 [Prestw-1258],1.16 ± 0.11
7,O=C1C=C(c2c(O)ccc3ccccc23)c2ccccc2C1=O,0.399 ± 0.055
8,CCNC(=O)CCC/C=C\C[C@@H]1[C@@H](/C=C/C(O)CCc2ccccc2)[C@@H](O)C[C@@H]1O (stereo not given in full),0.965 ± 0.076
9,Br.O=S(=O)(c1ccc(-c2csc(Nc3ccc(F)cc3)n2)cc1)N1CCOCC1,0.989 ± 0.075
10,OC(c1cc(C(F)(F)F)nc2c(C(F)(F)F)cccc12)C1CCCCN1 (stereo not given) [Prestw-126],0.973 ± 0.1
11,O=S(=O)(c1cccc2ccccc12)n1nnc2ccccc21,1.03 ± 0.068
12,COc1cc(/C=C/C(=O)/C=C(O)/C=C/c2ccc(O)c(OC)c2)ccc1O,1.14 ± 0.32
13,Nc1ncn(C2OC(CO)C(O)C2O)c(=O)n1 (stereo not given),1.35 ± 0.075
14,O=C(NC1CC2CCC1C2)c1ccccc1Cl (stereo not given),0.801 ± 0.047
15,CC(C)Nc1cc(-c2c[nH]c(C(=O)N[C@H](CO)c3cccc(Cl)c3)c2)c(Cl)cn1,0.0734 ± 0.0045
16,O=C(NN=Cc1sc2ccccc2c1Cl)c1ccncc1,1.02 ± 0.091
17,O=C(NCCc1cn2ccccc2n1)c1ccccc1Br,0.943 ± 0.12
18,Cc1[nH]nc(-c2ccc(OCc3ccccc3)c(C)c2O)c1-c1cnn(-c2ccccc2)c1,1.1 ± 0.077
19,C#CCC(Cc1cnc2nc(N)nc(N)c2n1)c1ccc(C(=O)N[C@@H](CCC(=O)O)C(=O)O)cc1 (stereo not given in full),0.856 ± 0.14
20,O=C(C=Cc1ccccc1)NC(NC(=S)Nc1cccc2cccnc12)C(Cl)(Cl)Cl (stereo not given),0.575 ± 0.067
